About 11,000 (3.5%) of roughly 310,000 compounds were called active. Roughly 4% stayed inconclusive and do not appear here. The calls are words filed in the database; no cut-off is given here. Many of the other results were omitted from the sample, so actives are more common in it than they were.

The target of the test is T1, 4'-phosphopantetheinyl transferase ffp (Bacillus subtilis) (UniProt Q9F4F7).
T1 sequence (whole entry): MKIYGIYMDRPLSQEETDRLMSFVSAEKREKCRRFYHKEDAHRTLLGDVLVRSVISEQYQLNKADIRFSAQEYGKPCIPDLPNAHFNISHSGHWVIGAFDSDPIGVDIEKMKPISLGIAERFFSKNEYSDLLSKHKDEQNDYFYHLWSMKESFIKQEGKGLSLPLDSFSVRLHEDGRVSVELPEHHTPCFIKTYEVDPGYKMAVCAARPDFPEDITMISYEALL
Put plainly: qHTS Assay for Inhibitors of Bacillus subtilis Sfp phosphopantetheinyl transferase (PPTase). The format is functional.
Consider `Cl[Te]1(Cl)OCCO1`, for which the Potency is 158 nM (active).

The record behind these values is ChEMBL document CHEMBL1201862, “PubChem BioAssay data set” (2004).
